Source: ChEMBL document CHEMBL1961873, “Compounds: GSK PKIS; Assays: Nanosyn kinase panel” (2012)

Assays:
[1] = molecular target: T1, Serine/threonine-protein kinase Nek9 (Homo sapiens) (UniProt Q8TD19); conditions: at 1 µM;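 also: each value is a mean percent inhibition of NEK9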
T1 sequence (whole entry): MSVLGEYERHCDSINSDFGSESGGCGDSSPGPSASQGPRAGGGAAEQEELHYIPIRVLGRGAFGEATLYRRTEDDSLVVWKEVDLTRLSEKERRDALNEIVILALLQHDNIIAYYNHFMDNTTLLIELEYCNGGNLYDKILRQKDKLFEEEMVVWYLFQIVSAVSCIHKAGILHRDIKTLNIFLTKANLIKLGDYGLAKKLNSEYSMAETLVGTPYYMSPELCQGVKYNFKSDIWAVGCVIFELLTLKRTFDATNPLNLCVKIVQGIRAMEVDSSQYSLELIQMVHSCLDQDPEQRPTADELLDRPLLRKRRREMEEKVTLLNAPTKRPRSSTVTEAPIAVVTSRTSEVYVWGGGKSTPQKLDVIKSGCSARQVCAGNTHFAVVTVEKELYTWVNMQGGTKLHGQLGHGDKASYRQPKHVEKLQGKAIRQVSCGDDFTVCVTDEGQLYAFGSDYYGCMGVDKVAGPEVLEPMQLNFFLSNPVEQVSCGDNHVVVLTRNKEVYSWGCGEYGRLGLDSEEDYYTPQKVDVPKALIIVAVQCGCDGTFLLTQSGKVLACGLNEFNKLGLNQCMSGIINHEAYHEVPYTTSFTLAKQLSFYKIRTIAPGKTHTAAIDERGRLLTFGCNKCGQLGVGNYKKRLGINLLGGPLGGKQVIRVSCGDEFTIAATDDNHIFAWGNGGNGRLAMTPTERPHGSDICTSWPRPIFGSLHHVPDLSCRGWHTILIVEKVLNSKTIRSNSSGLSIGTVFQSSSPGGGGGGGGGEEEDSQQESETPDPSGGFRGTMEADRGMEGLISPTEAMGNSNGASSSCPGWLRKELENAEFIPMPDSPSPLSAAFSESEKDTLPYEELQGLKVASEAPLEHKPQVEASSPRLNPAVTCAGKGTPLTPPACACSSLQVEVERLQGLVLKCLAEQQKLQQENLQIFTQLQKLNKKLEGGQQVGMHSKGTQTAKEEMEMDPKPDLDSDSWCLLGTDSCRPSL

[2] = molecular target: Serine/threonine-protein kinase PLK1 (Homo sapiens) (UniProt P53350); conditions: at 0.1 µM
[3] = molecular target: Serine/threonine-protein kinase PLK1 (Homo sapiens) (UniProt P53350); conditions: at 1 µM
[4] = molecular target: T2, Dual specificity protein kinase TTK (Homo sapiens) (UniProt P33981); conditions: at 0.1 µM
T2 sequence (whole entry): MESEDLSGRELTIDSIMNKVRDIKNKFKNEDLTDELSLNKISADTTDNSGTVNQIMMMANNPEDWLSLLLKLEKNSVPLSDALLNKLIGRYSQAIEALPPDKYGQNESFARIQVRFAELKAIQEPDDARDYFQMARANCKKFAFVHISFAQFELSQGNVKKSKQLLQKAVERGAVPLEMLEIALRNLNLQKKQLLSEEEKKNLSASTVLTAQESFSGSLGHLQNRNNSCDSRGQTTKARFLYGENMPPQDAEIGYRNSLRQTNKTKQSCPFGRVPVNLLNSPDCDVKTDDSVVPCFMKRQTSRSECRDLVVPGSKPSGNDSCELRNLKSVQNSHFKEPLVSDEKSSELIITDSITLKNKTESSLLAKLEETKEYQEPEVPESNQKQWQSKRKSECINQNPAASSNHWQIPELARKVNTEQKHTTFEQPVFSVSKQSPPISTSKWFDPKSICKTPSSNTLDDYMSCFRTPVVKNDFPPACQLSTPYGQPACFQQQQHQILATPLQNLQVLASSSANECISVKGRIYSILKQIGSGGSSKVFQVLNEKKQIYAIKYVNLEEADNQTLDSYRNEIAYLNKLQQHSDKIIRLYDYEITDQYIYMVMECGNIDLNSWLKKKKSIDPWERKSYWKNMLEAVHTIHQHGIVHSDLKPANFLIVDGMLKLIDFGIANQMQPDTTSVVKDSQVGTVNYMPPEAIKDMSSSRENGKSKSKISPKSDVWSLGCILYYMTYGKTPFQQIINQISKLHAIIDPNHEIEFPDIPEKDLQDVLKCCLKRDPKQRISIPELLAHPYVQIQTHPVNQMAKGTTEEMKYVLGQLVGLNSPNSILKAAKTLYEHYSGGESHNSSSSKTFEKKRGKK

[5] = tested on: T3, Receptor-type tyrosine-protein kinase FLT3 (Homo sapiens), P36888 [D835Y]; conditions: at 1 µM
T3 sequence (whole entry): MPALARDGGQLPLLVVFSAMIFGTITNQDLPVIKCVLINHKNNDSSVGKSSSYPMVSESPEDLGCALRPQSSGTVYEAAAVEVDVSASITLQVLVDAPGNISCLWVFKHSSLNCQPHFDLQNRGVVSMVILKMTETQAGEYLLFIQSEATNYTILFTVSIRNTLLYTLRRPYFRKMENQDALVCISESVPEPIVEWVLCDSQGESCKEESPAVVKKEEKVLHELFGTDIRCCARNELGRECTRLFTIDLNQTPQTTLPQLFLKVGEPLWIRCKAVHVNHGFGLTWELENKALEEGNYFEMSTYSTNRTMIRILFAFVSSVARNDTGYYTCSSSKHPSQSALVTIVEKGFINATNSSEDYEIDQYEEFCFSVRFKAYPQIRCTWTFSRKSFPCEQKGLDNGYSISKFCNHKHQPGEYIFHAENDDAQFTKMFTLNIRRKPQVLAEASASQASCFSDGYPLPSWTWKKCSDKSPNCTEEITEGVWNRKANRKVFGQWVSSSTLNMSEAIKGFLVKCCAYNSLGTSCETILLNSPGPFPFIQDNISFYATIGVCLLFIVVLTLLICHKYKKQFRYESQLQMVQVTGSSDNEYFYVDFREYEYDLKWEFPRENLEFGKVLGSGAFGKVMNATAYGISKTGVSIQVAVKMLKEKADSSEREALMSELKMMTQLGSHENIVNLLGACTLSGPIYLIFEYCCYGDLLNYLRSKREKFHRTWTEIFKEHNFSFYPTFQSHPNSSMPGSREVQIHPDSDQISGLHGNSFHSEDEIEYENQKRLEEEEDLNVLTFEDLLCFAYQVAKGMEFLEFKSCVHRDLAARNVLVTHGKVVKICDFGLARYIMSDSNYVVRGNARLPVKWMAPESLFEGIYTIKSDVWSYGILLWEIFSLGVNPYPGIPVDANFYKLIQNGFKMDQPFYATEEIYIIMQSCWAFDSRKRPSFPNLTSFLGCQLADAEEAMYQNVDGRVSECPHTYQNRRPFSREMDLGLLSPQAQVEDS

[6] = molecular target: Vascular endothelial growth factor receptor 3 (Homo sapiens) (UniProt P35916); conditions: at 0.1 µM
[7] = molecular target: Vascular endothelial growth factor receptor 3 (Homo sapiens) (UniProt P35916); conditions: at 1 µM
[8] = molecular target: Macrophage colony-stimulating factor 1 receptor (Homo sapiens) (UniProt P07333); conditions: at 0.1 µM
[9] = molecular target: Macrophage colony-stimulating factor 1 receptor (Homo sapiens) (UniProt P07333); conditions: at 1 µM
[10] = molecular target: Tyrosine-protein kinase Fyn (Homo sapiens) (UniProt P06241); conditions: at 0.1 µM
[11] = molecular target: Tyrosine-protein kinase Fyn (Homo sapiens) (UniProt P06241); conditions: at 1 µM
[12] = molecular target: Tyrosine-protein kinase HCK (Homo sapiens) (UniProt P08631); conditions: at 0.1 µM
[13] = molecular target: Tyrosine-protein kinase HCK (Homo sapiens) (UniProt P08631); conditions: at 1 µM
[14] = molecular target: Insulin-like growth factor 1 receptor (Homo sapiens) (UniProt P08069); conditions: at 0.1 µM
[15] = molecular target: Insulin-like growth factor 1 receptor (Homo sapiens) (UniProt P08069); conditions: at 1 µM
[16] = molecular target: Insulin receptor (Homo sapiens) (UniProt P06213); conditions: at 0.1 µM
[17] = molecular target: Insulin receptor (Homo sapiens) (UniProt P06213); conditions: at 1 µM
[18] = molecular target: Insulin receptor-related protein (Homo sapiens) (UniProt P14616); conditions: at 0.1 µM
[19] = molecular target: Insulin receptor-related protein (Homo sapiens) (UniProt P14616); conditions: at 1 µM
[20] = molecular target: T4, Tyrosine-protein kinase ITK/TSK (Homo sapiens) (UniProt Q08881); conditions: at 0.1 µM;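 also: mean percent inhibition of ITK from the GSK PKIS screen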
T4 sequence (whole entry): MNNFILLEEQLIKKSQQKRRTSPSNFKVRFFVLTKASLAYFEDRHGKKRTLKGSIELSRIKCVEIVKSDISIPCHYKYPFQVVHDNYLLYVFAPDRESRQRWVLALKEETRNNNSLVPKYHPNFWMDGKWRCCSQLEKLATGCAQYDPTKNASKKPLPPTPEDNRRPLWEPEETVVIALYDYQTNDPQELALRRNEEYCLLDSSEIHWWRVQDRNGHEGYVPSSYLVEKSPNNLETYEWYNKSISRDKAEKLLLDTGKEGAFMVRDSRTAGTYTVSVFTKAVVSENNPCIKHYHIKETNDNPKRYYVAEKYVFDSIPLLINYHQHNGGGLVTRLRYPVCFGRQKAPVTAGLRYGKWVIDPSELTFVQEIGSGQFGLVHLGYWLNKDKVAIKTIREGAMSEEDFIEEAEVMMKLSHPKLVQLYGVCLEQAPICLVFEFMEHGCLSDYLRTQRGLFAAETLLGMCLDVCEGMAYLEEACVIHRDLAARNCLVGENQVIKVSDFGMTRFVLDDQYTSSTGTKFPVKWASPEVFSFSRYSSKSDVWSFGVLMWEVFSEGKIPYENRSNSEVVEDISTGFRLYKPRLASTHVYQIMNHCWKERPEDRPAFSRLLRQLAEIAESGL

Insulin-like growth factor 1 receptor (Homo sapiens), sequence (P08069 31-736 limits assumed): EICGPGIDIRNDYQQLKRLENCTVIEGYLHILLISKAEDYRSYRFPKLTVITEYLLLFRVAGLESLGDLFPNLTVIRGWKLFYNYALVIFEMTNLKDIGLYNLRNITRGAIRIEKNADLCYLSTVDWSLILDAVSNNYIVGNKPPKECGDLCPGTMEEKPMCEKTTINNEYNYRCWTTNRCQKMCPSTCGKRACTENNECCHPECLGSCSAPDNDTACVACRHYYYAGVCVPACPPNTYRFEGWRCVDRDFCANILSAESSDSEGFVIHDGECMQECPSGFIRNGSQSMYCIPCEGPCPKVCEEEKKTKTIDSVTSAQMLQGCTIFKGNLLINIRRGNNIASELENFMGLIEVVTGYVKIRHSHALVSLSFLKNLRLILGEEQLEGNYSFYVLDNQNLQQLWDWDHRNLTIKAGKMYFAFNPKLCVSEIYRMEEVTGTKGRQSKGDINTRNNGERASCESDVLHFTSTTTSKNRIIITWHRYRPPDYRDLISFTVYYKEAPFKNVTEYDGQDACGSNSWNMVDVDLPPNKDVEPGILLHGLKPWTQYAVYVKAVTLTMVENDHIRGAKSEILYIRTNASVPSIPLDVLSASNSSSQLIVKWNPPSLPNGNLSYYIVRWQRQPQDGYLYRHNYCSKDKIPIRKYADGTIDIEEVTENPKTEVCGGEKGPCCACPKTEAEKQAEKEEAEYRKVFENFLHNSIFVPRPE
Insulin-like growth factor 1 receptor (Homo sapiens), sequence (P08069 741-1367 limits assumed): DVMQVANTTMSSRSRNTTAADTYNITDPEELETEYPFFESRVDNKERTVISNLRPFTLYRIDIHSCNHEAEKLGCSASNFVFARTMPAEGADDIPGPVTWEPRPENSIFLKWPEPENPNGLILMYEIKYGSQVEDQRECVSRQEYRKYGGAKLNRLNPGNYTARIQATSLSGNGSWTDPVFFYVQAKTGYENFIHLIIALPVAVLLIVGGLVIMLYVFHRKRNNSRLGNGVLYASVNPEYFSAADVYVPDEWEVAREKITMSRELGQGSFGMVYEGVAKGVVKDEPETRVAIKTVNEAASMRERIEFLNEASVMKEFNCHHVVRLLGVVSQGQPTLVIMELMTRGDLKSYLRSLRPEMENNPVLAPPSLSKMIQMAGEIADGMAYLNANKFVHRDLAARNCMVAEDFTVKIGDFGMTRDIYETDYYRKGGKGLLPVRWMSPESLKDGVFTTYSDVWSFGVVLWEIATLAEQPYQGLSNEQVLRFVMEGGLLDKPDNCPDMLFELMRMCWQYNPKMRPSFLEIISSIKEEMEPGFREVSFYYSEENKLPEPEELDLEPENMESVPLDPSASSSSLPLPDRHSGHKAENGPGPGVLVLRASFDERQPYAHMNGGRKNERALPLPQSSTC
Macrophage colony-stimulating factor 1 receptor (Homo sapiens), sequence (P07333 whole entry): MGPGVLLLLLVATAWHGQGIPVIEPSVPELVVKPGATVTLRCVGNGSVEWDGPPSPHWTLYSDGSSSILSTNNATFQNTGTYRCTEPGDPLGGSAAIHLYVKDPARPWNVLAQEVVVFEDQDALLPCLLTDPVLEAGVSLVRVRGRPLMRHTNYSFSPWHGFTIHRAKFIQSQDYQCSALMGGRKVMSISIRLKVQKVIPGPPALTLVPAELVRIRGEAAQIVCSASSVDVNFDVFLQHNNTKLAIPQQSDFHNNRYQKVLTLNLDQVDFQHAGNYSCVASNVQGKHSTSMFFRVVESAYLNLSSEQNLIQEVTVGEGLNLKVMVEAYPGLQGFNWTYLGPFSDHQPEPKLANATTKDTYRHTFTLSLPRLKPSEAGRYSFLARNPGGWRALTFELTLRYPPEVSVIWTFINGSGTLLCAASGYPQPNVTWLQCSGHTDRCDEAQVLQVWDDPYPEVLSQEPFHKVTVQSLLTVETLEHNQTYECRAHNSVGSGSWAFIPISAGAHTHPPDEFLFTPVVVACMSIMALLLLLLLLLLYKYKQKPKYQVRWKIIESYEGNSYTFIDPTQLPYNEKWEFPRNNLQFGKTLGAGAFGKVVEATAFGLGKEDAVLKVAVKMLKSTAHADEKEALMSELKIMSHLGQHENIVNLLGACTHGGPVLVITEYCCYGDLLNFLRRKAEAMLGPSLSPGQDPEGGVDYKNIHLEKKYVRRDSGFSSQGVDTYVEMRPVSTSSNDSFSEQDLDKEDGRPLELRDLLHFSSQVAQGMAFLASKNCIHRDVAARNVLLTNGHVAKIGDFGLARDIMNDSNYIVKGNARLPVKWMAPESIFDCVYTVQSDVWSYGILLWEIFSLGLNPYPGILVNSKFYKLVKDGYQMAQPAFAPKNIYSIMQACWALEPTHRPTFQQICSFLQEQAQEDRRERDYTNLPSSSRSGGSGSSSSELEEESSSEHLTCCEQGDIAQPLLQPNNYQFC
Insulin receptor-related protein (Homo sapiens), sequence (P14616 27-742 limits assumed): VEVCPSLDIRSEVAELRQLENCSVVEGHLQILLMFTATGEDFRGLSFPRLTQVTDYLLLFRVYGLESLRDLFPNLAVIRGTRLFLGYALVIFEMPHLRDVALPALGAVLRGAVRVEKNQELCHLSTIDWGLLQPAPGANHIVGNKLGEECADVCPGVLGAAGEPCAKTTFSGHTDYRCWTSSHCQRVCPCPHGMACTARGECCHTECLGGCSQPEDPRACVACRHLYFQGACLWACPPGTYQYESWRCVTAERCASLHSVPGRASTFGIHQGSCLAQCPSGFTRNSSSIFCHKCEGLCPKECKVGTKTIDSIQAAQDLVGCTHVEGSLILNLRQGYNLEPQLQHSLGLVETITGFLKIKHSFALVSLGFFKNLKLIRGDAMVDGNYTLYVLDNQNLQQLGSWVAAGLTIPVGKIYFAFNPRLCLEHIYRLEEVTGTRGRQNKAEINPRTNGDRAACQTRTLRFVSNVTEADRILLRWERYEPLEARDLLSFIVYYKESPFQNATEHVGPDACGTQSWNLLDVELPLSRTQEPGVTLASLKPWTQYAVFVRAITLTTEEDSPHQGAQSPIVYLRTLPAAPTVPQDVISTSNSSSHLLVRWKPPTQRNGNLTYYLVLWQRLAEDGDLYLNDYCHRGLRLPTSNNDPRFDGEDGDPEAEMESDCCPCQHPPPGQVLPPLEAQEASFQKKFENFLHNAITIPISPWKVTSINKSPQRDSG
Insulin receptor-related protein (Homo sapiens), sequence (P14616 747-1297 limits assumed): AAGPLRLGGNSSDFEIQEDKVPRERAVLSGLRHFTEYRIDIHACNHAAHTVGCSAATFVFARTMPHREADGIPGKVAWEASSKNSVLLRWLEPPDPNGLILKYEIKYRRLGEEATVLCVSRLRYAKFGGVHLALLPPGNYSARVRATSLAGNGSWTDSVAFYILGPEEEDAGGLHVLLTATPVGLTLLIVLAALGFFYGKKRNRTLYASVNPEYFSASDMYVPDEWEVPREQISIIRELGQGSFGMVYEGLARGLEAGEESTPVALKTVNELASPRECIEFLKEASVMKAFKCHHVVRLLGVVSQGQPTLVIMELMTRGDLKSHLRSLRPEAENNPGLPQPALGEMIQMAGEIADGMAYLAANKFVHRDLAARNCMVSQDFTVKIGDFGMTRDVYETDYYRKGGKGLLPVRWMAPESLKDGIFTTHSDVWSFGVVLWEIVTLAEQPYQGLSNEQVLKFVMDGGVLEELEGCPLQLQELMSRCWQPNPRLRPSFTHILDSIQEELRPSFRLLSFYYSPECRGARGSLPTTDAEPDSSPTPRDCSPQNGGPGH
Tyrosine-protein kinase HCK (Homo sapiens), sequence (P08631 2-526 limits assumed): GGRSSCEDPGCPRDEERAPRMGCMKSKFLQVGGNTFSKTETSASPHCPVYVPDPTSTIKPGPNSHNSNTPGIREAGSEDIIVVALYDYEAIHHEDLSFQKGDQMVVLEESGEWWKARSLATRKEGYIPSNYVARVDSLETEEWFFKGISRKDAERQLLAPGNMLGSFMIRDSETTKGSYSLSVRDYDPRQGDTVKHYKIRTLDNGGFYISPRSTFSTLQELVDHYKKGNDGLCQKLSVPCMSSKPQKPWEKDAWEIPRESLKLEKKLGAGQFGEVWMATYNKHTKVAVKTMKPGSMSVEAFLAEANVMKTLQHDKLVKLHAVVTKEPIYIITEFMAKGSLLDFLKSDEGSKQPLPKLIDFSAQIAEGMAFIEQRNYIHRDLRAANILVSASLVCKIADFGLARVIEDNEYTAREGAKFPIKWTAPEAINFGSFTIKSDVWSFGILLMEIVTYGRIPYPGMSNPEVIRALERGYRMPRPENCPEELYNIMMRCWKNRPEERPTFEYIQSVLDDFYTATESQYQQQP
Serine/threonine-protein kinase PLK1 (Homo sapiens), sequence (P53350 whole entry): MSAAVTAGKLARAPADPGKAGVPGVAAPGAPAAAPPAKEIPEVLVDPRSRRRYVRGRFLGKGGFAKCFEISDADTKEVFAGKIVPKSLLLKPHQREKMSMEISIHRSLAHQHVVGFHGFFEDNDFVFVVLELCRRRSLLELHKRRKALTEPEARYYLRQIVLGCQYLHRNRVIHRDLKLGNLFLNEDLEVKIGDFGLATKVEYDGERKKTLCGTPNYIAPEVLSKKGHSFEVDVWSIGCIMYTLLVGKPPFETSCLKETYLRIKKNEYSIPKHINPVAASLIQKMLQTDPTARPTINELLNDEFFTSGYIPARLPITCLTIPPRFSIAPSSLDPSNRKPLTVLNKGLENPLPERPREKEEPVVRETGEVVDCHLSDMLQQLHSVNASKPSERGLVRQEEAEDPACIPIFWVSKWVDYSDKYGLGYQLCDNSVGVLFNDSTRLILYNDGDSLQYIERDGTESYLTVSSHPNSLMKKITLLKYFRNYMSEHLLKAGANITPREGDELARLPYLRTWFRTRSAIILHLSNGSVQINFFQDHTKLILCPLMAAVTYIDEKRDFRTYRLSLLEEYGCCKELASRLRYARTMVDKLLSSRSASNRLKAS

| SMILES | inhibition [1] [%] | inhibition [2] [%] | inhibition [3] [%] | inhibition [4] [%] | inhibition [5] [%] | inhibition [6] [%] | inhibition [7] [%] | inhibition [8] [%] | inhibition [9] [%] | inhibition [10] [%] | inhibition [11] [%] | inhibition [12] [%] | inhibition [13] [%] | inhibition [14] [%] | inhibition [15] [%] | inhibition [16] [%] | inhibition [17] [%] | inhibition [18] [%] | inhibition [19] [%] | inhibition [20] [%] |
| --- | --- | --- | --- | --- | --- | --- | --- | --- | --- | --- | --- | --- | --- | --- | --- | --- | --- | --- | --- | --- |
| NC(=O)Cc1ccccc1Oc1nccc(-c2c(-c3ccc(F)cc3)ncn2C2CCNCC2)n1 | 1.22 | 3.44 | 2.54 | 5.28 | 1.28 | 1.36 | -0.28 | 0.18 | 1.47 | 2.4 | 2.13 | 2.65 | 5.75 | 3.37 | 3.6 | 5.96 | 6.34 | 0.84 | 1.69 | 1.33 |
| O=C(Nc1n[nH]c2cc(-c3ccccc3)ccc12)C1CC1 | 5.87 | 5.16 | 2.83 | 5.95 | 4.54 | 16.2 | 16.9 | 4.54 | 5.1 | 1.14 | 5.27 | 8.61 | 15.8 | 10.5 | 11.2 | 3.96 | 5.84 | 2.53 | 0.58 | 1.56 |
| Fc1ccc(-c2ncn(C3CCNCC3)c2-c2ccnc(Oc3ccc4c(c3)OCO4)n2)cc1 | 7.95 | 4.77 | 3.7 | 7.25 | -0.75 | 3.31 | 5.76 | 2.5 | 12.1 | 1.06 | 3.17 | 6.2 | 10.9 | 0.4 | 2.16 | 2.85 | 3.42 | 3.09 | 3.51 | 1.6 |
